# Reference: PubChem BioAssay (EPA / NIEHS)
# Activity calls are given as the source filed them. Rule for the calls: active = hit-call score of the fitted dose curve at least 0.9, where 1 is the maximum; inactive = score below 0.9.
# How the values were obtained:
# [1] = target: Bile acid receptor (Homo sapiens) (UniProt Q96RI1); experiment: ATG_IR1_CIS: Attagene CIS-FACTORIAL HepG2 Assay for human Nuclear Receptor Subfamily 1 Group H Member 4 (NR1H4), IR1 submotif (AID 2282946); details: IR1 reporter transcription, actives raise or lower the signal
# Sequence of Bile acid receptor (Homo sapiens) (Q96RI1 whole entry, looked up): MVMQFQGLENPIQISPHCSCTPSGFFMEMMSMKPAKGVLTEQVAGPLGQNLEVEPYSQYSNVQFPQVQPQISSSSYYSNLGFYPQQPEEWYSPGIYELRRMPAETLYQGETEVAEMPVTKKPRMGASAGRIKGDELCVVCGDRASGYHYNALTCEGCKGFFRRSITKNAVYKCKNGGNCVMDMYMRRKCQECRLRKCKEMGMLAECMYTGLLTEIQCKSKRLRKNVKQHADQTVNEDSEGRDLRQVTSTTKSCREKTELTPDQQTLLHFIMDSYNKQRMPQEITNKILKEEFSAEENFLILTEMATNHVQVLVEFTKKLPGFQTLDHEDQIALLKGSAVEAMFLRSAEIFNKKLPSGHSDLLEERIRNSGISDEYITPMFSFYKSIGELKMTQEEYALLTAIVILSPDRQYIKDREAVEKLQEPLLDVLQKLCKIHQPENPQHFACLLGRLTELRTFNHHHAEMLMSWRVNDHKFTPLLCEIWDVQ
# Outline: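 Readout: reporter transcript levels by RT-PCR with fluorescent capillary electrophoresis, from HepG2 cells transiently transfected with multiplexed cis-regulated reporters and dosed 24 h. Gain- or loss-of-signal fitted versus DMSO negative control.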
# [2] = ATG_GRE_CIS: Attagene CIS-FACTORIAL HepG2 Assay for human Glucocorticoid Response Elements (GRE) (AID 2282947); details: HepG2 GRE cis-reporter, Attagene multiplex mRNA; actives raise or lower the signal
# Outline: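 Cells (HepG2) bearing transfected cis-promoter reporter transcription units were treated with chemical for 24 hours. Reporter mRNA was measured via RT-PCR with capillary electrophoresis, and activity was fitted in both directions relative to DMSO.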
# [3] = ATG_ISRE_CIS: Attagene CIS-FACTORIAL HepG2 Assay for human Interferon Regulatory Factor 1 (IRF1) binding to an Interferon-Stimulated Response Element (ISRE) (AID 2282948); details: HepG2 ISRE cis-reporter (Attagene), mRNA transcription readout; actives raise or lower the signal
# Outline: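 Endogenous transcription factor activity read as reporter transcript abundance via RT-PCR and capillary electrophoresis. HepG2 cells transiently transfected, 24 h chemical exposure. Gain or loss fitted against DMSO baseline.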
# [4] = ATG_M_32_CIS: Attagene CIS-FACTORIAL HepG2 Assay for M32 Transcription Factor (Internal Marker) (AID 2282949); details: HepG2 Attagene cis-factorial M32 reporter, mRNA; actives raise or lower the signal;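 note: background control marker of the multiplexed CIS panel rather than a real target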
# Outline: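 HepG2 human liver cells transiently transfected with cis-promoter-driven multiple reporter transcription units, dosed 24 h. Reporter mRNA quantified by RT-PCR, FAM-labelled primer extension, HpaI digest and capillary electrophoresis; bidirectional fit versus DMSO baseline.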
# [5] = ATG_M_06_CIS: Attagene CIS-FACTORIAL HepG2 Assay for M06 Transcription Factor (Internal Marker) (AID 2282950); details: HepG2 Attagene CIS-FACTORIAL M06 internal marker reporter; actives raise or lower the signal
# Outline: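 Terse: HepG2, transient MRTU transfection (FuGene 6), 24 h dosing; total RNA, oligo(dT) RT, PCR, FAM label, HpaI cut, capillary electrophoresis; bidirectional fit vs DMSO baseline; background-control endpoint.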
# [6] = target: Hypoxia-inducible factor 1-alpha (Homo sapiens) (UniProt Q16665); experiment: ATG_HIF1a_CIS: Attagene CIS-FACTORIAL HepG2 Assay for human Hypoxia Inducible Factor 1 (HIF1A) (AID 2282951); details: HepG2 Attagene cis-factorial HIF1a reporter transcription; actives raise or lower the signal
# Sequence of Hypoxia-inducible factor 1-alpha (Homo sapiens) (Q16665 whole entry, looked up, the tested form may be a part): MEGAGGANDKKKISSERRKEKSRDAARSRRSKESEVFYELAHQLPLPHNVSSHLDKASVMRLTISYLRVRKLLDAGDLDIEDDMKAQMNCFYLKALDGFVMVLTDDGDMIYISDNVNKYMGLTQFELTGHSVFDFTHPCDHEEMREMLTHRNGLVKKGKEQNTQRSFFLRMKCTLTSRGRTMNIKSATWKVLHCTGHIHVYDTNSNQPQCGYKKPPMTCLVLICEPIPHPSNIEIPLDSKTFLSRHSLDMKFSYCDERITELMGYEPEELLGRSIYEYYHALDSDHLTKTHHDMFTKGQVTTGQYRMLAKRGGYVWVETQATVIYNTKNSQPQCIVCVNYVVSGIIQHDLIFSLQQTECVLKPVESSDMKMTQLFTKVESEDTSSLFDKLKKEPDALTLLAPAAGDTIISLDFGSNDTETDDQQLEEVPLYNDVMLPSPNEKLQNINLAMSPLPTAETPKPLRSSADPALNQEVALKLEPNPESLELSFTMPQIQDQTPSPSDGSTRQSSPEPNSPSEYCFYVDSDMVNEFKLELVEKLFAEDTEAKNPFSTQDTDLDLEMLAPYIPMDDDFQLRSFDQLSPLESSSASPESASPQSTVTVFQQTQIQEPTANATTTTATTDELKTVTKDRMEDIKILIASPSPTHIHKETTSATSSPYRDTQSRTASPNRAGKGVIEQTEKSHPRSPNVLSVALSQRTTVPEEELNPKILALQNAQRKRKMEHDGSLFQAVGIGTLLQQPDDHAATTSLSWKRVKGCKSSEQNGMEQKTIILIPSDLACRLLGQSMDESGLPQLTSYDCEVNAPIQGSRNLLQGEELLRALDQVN
# Outline: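 Transient MRTU transfection of human HepG2 liver cells, 24 h compound treatment, then total RNA isolation, oligo(dT) reverse transcription, PCR amplification, fluorescent labelling and capillary electrophoresis of reporter fragments. Gain or loss relative to DMSO.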
# [7] = target: Hepatocyte nuclear factor 6 (Homo sapiens) (UniProt Q9UBC0); experiment: ATG_HNF6_CIS: Attagene CIS-FACTORIAL HepG2 Assay for human Hepatocyte Nuclear Factor 6 (HNF6) (AID 2282952); details: HepG2 Attagene cis-factorial HNF6 reporter transcription; actives raise or lower the signal
# Sequence of Hepatocyte nuclear factor 6 (Homo sapiens) (Q9UBC0 whole entry, looked up): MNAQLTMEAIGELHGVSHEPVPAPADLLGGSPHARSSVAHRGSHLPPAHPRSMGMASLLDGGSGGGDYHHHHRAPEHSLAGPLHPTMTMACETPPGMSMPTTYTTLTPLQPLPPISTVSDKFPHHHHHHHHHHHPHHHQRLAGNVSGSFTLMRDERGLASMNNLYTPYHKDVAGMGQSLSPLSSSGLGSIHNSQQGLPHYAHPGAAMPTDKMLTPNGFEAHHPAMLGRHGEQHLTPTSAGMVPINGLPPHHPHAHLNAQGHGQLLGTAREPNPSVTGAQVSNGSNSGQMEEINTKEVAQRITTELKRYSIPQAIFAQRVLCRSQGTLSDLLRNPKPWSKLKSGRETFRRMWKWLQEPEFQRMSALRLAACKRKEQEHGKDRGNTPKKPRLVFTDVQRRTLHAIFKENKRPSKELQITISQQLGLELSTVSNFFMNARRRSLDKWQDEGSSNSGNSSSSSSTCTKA
# Outline: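 Endogenous factor activity read in transiently transfected HepG2 via promoter-regulated reporter transcripts. RNA harvested 24 h post-dosing, reverse-transcribed, PCR-amplified, FAM-labelled, HpaI-digested and resolved by capillary electrophoresis; fitted in both directions against DMSO.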
# [8] = target: Heat shock factor protein 1 (Homo sapiens) (UniProt Q00613); experiment: ATG_HSE_CIS: Attagene CIS-FACTORIAL HepG2 Assay for human Heat Shock Transcription Factor 1 (HSE) (AID 2282953); details: HepG2 HSE cis-reporter, Attagene RNA transcription; actives raise or lower the signal
# Sequence of Heat shock factor protein 1 (Homo sapiens) (Q00613 whole entry, looked up, the tested form may be a part): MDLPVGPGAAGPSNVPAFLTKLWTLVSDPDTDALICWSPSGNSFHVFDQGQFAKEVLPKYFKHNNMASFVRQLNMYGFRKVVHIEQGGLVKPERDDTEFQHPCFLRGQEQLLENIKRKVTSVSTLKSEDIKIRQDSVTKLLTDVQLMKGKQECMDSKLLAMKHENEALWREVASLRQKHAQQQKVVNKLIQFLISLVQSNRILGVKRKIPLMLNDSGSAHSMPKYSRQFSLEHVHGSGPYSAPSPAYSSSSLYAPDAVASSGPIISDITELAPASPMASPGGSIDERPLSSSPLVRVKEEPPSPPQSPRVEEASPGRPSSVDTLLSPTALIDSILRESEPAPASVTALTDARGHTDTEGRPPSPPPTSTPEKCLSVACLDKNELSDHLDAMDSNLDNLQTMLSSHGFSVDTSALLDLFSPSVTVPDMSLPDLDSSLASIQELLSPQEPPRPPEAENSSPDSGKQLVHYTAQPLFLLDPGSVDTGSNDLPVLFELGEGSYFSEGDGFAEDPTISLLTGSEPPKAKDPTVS
# Outline: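 Read-out: fluorescence of reporter-specific RT-PCR fragments separated by capillary electrophoresis. HepG2 carrying transfected cis-element reporter units; 24 h dosing; activity fitted in both directions relative to DMSO baseline.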
# [9] = ATG_MRE_CIS: Attagene CIS-FACTORIAL HepG2 Assay for human Metal Responsive Element (MRE) (AID 2282954); details: HepG2 MRE cis-reporter transcription, Attagene multiplex; actives raise or lower the signal
# Outline: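 Cells were transfected with cis-promoter reporter transcription units, then dosed for 24 h. RNA was reverse-transcribed, amplified, fluorescently labelled and resolved by capillary electrophoresis, and activity was fitted in both directions relative to DMSO.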
# [10] = target: Paired box protein Pax-6 (Homo sapiens) (UniProt P26367); experiment: ATG_Pax6_CIS: Attagene CIS-FACTORIAL HepG2 Assay for human Paired Box 6 (PAX6) (AID 2282956); details: HepG2 CIS-FACTORIAL PAX6 reporter transcription, RNA readout; actives raise or lower the signal
# Sequence of Paired box protein Pax-6 (Homo sapiens) (P26367 whole entry, looked up): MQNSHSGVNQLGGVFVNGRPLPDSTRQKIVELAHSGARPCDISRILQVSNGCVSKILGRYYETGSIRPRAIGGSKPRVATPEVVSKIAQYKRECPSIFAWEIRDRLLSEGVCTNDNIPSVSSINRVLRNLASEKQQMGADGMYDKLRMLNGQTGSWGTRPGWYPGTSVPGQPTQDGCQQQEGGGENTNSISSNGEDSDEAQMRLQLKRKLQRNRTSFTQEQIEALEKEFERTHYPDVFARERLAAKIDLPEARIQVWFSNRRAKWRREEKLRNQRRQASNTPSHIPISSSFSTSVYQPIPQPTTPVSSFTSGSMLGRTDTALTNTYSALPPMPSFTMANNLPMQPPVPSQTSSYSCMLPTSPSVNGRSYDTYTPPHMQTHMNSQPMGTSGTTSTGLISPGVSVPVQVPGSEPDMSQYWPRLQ
# Outline: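 Read-out is reporter transcript level, measured by RT-PCR with fluorescent primer extension and capillary electrophoresis after 24 h dosing of transfected HepG2 cells. Activity in either direction fitted relative to DMSO control.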
# [11] = ATG_PXRE_CIS: Attagene CIS-FACTORIAL HepG2 Assay for human Pregnane X Receptor Element (PXRE) (AID 2282957); details: HepG2 Attagene CIS-FACTORIAL PXRE reporter, mRNA; actives raise or lower the signal
# Outline: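 Reporter transcripts under endogenous PXR-responsive cis-regulation quantified from total RNA of transfected HepG2 cells 24 h post-dosing, via RT-PCR with fluorescent primer extension and capillary electrophoresis. Gain or loss of signal fitted against DMSO baseline.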
# [12] = ATG_PPRE_CIS: Attagene CIS-FACTORIAL HepG2 Assay for human Peroxisome Proliferator-activated Response Element (PPRE) (AID 2282958); details: HepG2 PPRE cis-element reporter, Attagene transcription factor profiling; actives raise or lower the signal
# Outline: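 HepG2, transient MRTU transfection (cis promoter elements, endogenous TFs). 24 h dosing. RNA → oligo(dT) RT → PCR → 6-FAM primer extension → HpaI digest → CE. Bidirectional fit vs DMSO.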
# [13] = target: Transcription factor Sp1 (Homo sapiens) (UniProt P08047); experiment: ATG_Sp1_CIS: Attagene CIS-FACTORIAL HepG2 Assay for human Specificity Protein 1 (Sp1) (AID 2282961); details: HepG2 Sp1 cis-reporter transcription, actives raise or lower the signal
# Sequence of Transcription factor Sp1 (Homo sapiens) (P08047 whole entry, looked up): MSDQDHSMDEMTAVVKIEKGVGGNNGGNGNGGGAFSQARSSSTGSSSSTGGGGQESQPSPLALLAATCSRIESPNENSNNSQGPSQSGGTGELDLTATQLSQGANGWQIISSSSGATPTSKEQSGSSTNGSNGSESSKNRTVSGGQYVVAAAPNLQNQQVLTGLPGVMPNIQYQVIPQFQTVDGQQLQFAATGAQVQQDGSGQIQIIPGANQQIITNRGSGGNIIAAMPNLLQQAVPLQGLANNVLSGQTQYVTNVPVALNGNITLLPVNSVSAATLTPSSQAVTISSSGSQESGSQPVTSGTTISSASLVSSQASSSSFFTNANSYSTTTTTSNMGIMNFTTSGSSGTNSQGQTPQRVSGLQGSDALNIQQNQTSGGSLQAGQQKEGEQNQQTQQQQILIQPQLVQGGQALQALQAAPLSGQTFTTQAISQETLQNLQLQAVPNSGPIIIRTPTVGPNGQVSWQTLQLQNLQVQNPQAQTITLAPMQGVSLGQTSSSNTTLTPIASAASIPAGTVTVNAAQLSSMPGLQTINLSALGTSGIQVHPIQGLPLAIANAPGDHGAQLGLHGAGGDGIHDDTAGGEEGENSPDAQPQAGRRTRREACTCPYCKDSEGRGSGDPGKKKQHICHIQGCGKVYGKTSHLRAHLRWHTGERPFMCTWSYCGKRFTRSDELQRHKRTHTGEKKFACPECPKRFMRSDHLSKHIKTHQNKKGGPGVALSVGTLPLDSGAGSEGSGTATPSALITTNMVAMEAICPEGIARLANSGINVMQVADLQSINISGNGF
# Outline: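 Transient MRTU-transfected HepG2, 24 h compound exposure. Total RNA → oligo(dT) RT → PCR of reporter → 6-FAM primer extension → HpaI digest → CE. Endpoint fitted both directions vs DMSO.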
# [14] = ATG_SREBP_CIS: Attagene CIS-FACTORIAL HepG2 Assay for human Sterol Regulatory Element Binding (SREBP) (AID 2282962); details: HepG2 Attagene cis-factorial SREBP reporter, mRNA; actives raise or lower the signal
# Outline: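 Endogenous SREBP activity read as cis-element-driven reporter transcript in transiently transfected HepG2, 24 h post-dosing; quantified via RT-PCR plus capillary electrophoresis of fluorescent fragments. Gain or loss of signal fitted relative to DMSO baseline.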
# [15] = target: Signal transducer and activator of transcription 3 (Homo sapiens) (UniProt P40763); experiment: ATG_STAT3_CIS: Attagene CIS-FACTORIAL HepG2 Assay for human Signal Transducer and Activator of Transcription 3 (STAT3) (AID 2282963); details: HepG2, Attagene cis-factorial STAT3 reporter transcription; actives raise or lower the signal
# Sequence of Signal transducer and activator of transcription 3 (Homo sapiens) (P40763 whole entry, looked up): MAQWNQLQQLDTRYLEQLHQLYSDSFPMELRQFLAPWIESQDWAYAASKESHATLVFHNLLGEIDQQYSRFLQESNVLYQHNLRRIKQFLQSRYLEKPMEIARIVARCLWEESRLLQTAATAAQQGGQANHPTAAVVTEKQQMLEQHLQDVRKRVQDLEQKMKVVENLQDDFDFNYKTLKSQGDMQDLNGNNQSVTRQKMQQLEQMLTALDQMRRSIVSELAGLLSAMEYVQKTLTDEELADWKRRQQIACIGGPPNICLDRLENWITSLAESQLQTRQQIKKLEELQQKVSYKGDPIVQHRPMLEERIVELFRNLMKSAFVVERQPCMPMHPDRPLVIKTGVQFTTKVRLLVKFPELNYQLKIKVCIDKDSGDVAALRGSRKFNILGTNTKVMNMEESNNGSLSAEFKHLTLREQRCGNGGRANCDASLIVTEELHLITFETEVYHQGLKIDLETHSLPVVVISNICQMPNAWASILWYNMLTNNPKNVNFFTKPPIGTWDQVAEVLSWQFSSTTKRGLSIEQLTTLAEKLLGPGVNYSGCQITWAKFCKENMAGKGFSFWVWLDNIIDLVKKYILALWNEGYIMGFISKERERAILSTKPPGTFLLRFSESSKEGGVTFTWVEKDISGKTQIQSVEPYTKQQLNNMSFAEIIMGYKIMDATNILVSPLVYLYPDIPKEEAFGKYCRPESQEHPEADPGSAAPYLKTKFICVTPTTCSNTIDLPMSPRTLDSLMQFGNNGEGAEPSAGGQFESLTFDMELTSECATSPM
# Outline: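 HepG2, MRTU-transfected, 24 h dosing. RNA → RT → PCR → FAM label → HpaI → CE. Bidirectional fit vs DMSO.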
# [16] = ATG_TA_CIS: Attagene CIS-FACTORIAL HepG2 Assay for human TA Basal Promoter (AID 2282964); details: HepG2 Attagene CIS-factorial TA basal promoter reporter; actives raise or lower the signal
# Outline: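 Transfected HepG2, 24 h compound exposure; RNA → RT-PCR → FAM primer extension → HpaI cut → CE fluorescence. Gain/loss-of-signal fitted against DMSO negative control. Background-control readout.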
# [17] = ATG_TCF_b_cat_CIS: Attagene CIS-FACTORIAL HepG2 Assay for human T-Cell-Factor with beta-catenin (TCF/b-cat) (AID 2282965); details: HepG2 TCF/beta-catenin cis-reporter transcription, actives raise or lower the signal
# Outline: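 HepG2 cells transiently transfected with multiple cis-promoter-regulated reporter transcription units, so endogenous transcription factor activity is measured. Reporter mRNA read 24 hours after dosing by RT-PCR, fluorescent labelling and capillary electrophoresis; bidirectional fitting against DMSO.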
# [18] = ATG_PBREM_CIS: Attagene CIS-FACTORIAL HepG2 Assay for human Phenobarbital-responsive Enhancer Module (PBREM) (AID 2282955); details: HepG2 PBREM cis-reporter, Attagene multiplexed transcription; actives raise or lower the signal
# Outline: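 Endogenous transcription factors in human liver HepG2 cells drive a PBREM cis-element reporter, whose transcript level after 24 h treatment is quantified by RT-PCR with capillary electrophoresis; activity fitted in both directions against DMSO.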
# [19] = ATG_RORE_CIS: Attagene CIS-FACTORIAL HepG2 Assay for human RAR-related Orphan Receptor Element (RORE) (AID 2282959); details: HepG2 Attagene cis-factorial RORE reporter, mRNA; actives raise or lower the signal
# Outline: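 Transient MRTU transfection of human HepG2 liver cells (FuGene 6); 24 h compound exposure; TriZol RNA, oligo(dT) RT, PCR, FAM labeling, HpaI cut, CE fragment analysis. DMSO = negative control/baseline.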
# [20] = ATG_Sox_CIS: Attagene CIS-FACTORIAL HepG2 Assay for human SRY-box transcription factor (SOX) (AID 2282960); details: HepG2 Attagene cis-factorial SOX reporter, mRNA; actives raise or lower the signal
# Outline: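 Endogenous factor activity in human liver HepG2 cells carrying transfected cis-regulated reporter units. RNA taken 24 h post-dose, reverse-transcribed, PCR-amplified and sized by capillary electrophoresis. Gain or loss of signal fitted relative to DMSO.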
smiles,measurement,setting,value
CC(C)c1cccc(C(C)C)c1N1C(=O)c2ccc(O)cc2C1=O,AC50,[1],69.5 µM (active)
same,outcome,[2],inactive
same,AC50,[3],84.7 µM (active)
same,outcome,[4],inactive
same,outcome,[5],inactive
same,outcome,[6],inactive
same,AC50,[7],124 µM (active)
same,AC50,[8],68.4 µM (active)
same,AC50,[9],76.9 µM (active)
same,AC50,[10],76.9 µM (active)
same,outcome,[11],inactive
same,AC50,[12],26.9 µM (active)
same,AC50,[13],74.2 µM (active)
same,AC50,[14],100 µM (active)
same,outcome,[15],inactive
same,outcome,[16],inactive
same,AC50,[17],100 µM (active)
COc1cccc(-c2ccc(/C=C\CN3CCCCCC3)cc2Cl)c1,outcome,[1],inactive
same,outcome,[2],inactive
same,outcome,[3],inactive
same,outcome,[4],inactive
same,outcome,[5],inactive
same,outcome,[6],inactive
same,outcome,[7],inactive
same,outcome,[8],inactive
same,outcome,[9],inactive
same,outcome,[18],inactive
same,outcome,[10],inactive
same,AC50,[11],3.67 µM (active)
same,outcome,[12],inactive
same,outcome,[19],inactive
same,outcome,[13],inactive
same,AC50,[14],20.5 µM (active)
same,outcome,[15],inactive
same,outcome,[16],inactive
same,outcome,[17],inactive
Cn1c(=O)cc(Oc2ccc(F)cc2F)c2cnc(NCC(C)(C)O)nc21,outcome,[1],inactive
same,outcome,[2],inactive
same,outcome,[3],inactive
same,outcome,[4],inactive
same,outcome,[5],inactive
same,outcome,[6],inactive
same,outcome,[7],inactive
same,outcome,[8],inactive
same,outcome,[9],inactive
same,outcome,[18],inactive
same,outcome,[10],inactive
same,outcome,[11],inactive
same,outcome,[12],inactive
same,outcome,[19],inactive
same,outcome,[20],inactive
same,outcome,[13],inactive
same,outcome,[14],inactive
same,outcome,[15],inactive
same,outcome,[16],inactive
same,AC50,[17],56.9 µM (active)
Fc1ccccc1[C@@H](F)COC1CCC(Nc2ncnc3[nH]ncc23)CC1 (some centres undefined),outcome,[1],inactive
same,outcome,[2],inactive
same,AC50,[3],100 µM (active)
same,outcome,[4],inactive
same,outcome,[5],inactive
same,AC50,[6],2.96 µM (active)
same,outcome,[7],inactive
same,AC50,[8],157 µM (active)
same,AC50,[9],103 µM (active)
same,AC50,[18],26.2 µM (active)
same,outcome,[10],inactive
same,AC50,[11],25.4 µM (active)
same,AC50,[12],4.79 µM (active)
same,AC50,[19],26.1 µM (active)
same,outcome,[20],inactive
same,AC50,[13],168 µM (active)
same,AC50,[14],4.65 µM (active)
same,outcome,[15],inactive
same,AC50,[16],4.57 µM (active)
same,outcome,[17],inactive
CC(C)=CCC/C(C)=C/CO,outcome,[1],inactive
same,outcome,[2],inactive
same,outcome,[3],inactive
same,outcome,[4],inactive
same,outcome,[5],inactive
same,outcome,[7],inactive
same,outcome,[9],inactive
same,outcome,[10],inactive
same,outcome,[11],inactive
same,outcome,[19],inactive
same,outcome,[13],inactive
same,outcome,[14],inactive
same,outcome,[15],inactive
same,outcome,[16],inactive
same,outcome,[17],inactive
Cc1ccc(C)c(O)c1,outcome,[1],inactive
same,outcome,[2],inactive
same,outcome,[3],inactive
same,outcome,[4],inactive
same,outcome,[5],inactive
same,outcome,[6],inactive
same,outcome,[7],inactive
same,outcome,[8],inactive
same,outcome,[9],inactive
same,outcome,[18],inactive
same,outcome,[10],inactive
same,outcome,[11],inactive
same,outcome,[12],inactive
same,outcome,[19],inactive
same,outcome,[13],inactive
same,outcome,[14],inactive
same,outcome,[15],inactive
same,outcome,[16],inactive
same,outcome,[17],inactive
CC1(C)C(=O)N(Br)C(=O)N1Br,outcome,[1],inactive
same,outcome,[2],inactive
same,outcome,[3],inactive
same,outcome,[4],inactive
same,outcome,[5],inactive
same,outcome,[6],inactive
same,outcome,[7],inactive
same,outcome,[8],inactive
same,outcome,[9],inactive
same,outcome,[18],inactive
same,outcome,[10],inactive
same,outcome,[11],inactive
same,outcome,[12],inactive
same,outcome,[19],inactive
same,outcome,[13],inactive
same,outcome,[14],inactive
same,outcome,[15],inactive
same,outcome,[16],inactive
same,outcome,[17],inactive
